A selection: hits, their analogues and other compounds. The true share with any hit is near 1.6%.
KCNQ2 pot: KCNQ2 (rat) channel potentiation; O88943; CHO-K1 KCNQ2, FluxOR thallium flux fluorescence; hits give high values; B-score at 10 µM; 0.54% of 310,000 active; AID 2239;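 active means fluorescence ratio B-score at least 3 SD of library B-scores, with initial fluorescence B-score within 3 of them, cut at about 5.3 in these data; same plate scores as AID 2156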;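 further: B-score of peak minus minimum over baseline fluorescence ratio after K+ and Tl+ stimulus; positive B-score means potentiation of KCNQ2 with more thallium influx and brighter signal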
KCNQ2 block: inhibitors of rat KCNQ2 potassium channel; CHO-K1 KCNQ2, FluxOR thallium flux, 20 min; hits give low values; AID 2156; 1.1% of 310,000 active; O88943; B-score at 10 µM;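 active means fluorescence ratio B-score at most minus 3 library SDs, with starting brightness B-score within 2 library SDs, cut at about -5.5 in these data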
KCNQ2 inh conf: rat KCNQ2 channel inhibition, confirmatory screen; 57% of 1,000 active; KCNQ2-expressing cells, thallium flux; hits give low values; shares compounds with KCNQ2 block; activity change, negative = inhibition, % at 10 µM
KCNQ1 spec: human KCNQ1 activity in KCNQ2 inhibitor specificity screen. 15% of 1,000 active. shares compounds with KCNQ2 block. AID 493026. activity change, negative = inhibition, % at 10 µM. KCNQ1-expressing cells, FluxOR thallium flux fluorescence; hits give low values;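 active means activity change at least 3 SD of negative controls below their mean in both duplicate wells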;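 further: CHO cells stably transfected with KCNQ1 and depolarized by potassium stimulus; peak minus minimum fluorescence over baseline after thallium addition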
CHO Tl ctr: counter-screen for KCNQ2 inhibitors: effect in parental CHO cells | activity change, % at 10 µM | thallium flux counter-screen; hits give low values | shares compounds with KCNQ2 block | 14% of 1,000 active | AID 493029
KCNQ2 patch conf: blocks rat KCNQ2 current in automated patch clamp; shares compounds with KCNQ2 block; KCNQ2-expressing cells; calls only at 10 µM; 49% of 550 active; AID 588531
Hits are given with their value; . = inactive; / = no result shown; + = active, no number. Unless noted, how the calls were made is not given here.

SMILES | KCNQ2 pot | KCNQ2 block | KCNQ2 inh conf | KCNQ1 spec | CHO Tl ctr | others
COc1cc(/C=C/C(=O)N(Cc2ccccc2)c2ccccn2)cc(OC)c1OC | . | -7.93 | -29.0% | . | . | KCNQ2 patch conf=+
Cc1ccc(NC(=O)Cc2nnc(SCC(=O)NC3CCCC3)n2C)c(C)c1 | . | . | / | / | /
COc1ccc(/C(C)=N/Nc2cccc(C(=O)O)c2)cc1OC | / | . | / | / | /
COc1cc(OC)cc(C(=O)N(Cc2nc(-c3cccc(C)c3)no2)C(C)C)c1 | / | . | / | / | /
C=CCn1c(=O)c(C(=O)Nc2ccccc2O)c(O)c2ccccc21 | / | . | / | / | /
COc1cc2c(cc1NC(=O)COC(=O)/C=C/c1ccc([N+](=O)[O-])cc1)oc1ccccc12 | / | . | / | / | /
O=C(Nc1ccccc1)C1Cc2ccccc2CN1C(=O)c1ccco1 (stereo not drawn) | / | . | / | / | /
COc1ccc([N+](=O)[O-])cc1N(CC(=O)NCCCOC(C)C)S(C)(=O)=O | . | . | / | / | /
CCc1cc2ccc(C)c(C)c2nc1SCC(=O)NNC(=O)c1ccco1 | . | . | / | / | /
CCOc1ccc(NC(=O)CS(=O)(=O)c2cn(CC)c3ccccc23)cc1 | . | . | / | / | /
CCOc1ccc2nc(SCC(=O)Nc3ccc(S(=O)(=O)N4CCCC4)cc3)c(C)cc2c1 | . | -8.47 | . | . | .
Cc1cccc(N2CCN(C(=S)Nc3ccc4nc5n(c(=O)c4c3)CCCCC5)CC2)c1C | / | . | / | / | /
Cc1ccc(C)c(NC(=O)c2sc(Cl)nc2-c2ccccc2)c1 | . | -8.02 | . | . | .
CN(c1ccccc1C(=O)Nc1cccc(Br)c1)S(=O)(=O)c1ccccc1 | . | -6.7 | . | . | .
CC(Sc1ccc(Cl)cc1)C(=O)Nc1ccc(S(=O)(=O)N2CCOCC2)cc1 (stereo not drawn) | . | . | / | / | /
COC(=O)C(NC(=O)c1ccccc1)(Nc1nc(C)cs1)C(F)(F)F (stereo not drawn) | . | -8.5 | . | . | .
CCN(CC(=O)Nc1c(F)cccc1F)C(=O)c1ccc(COc2ccccc2)o1 | . | . | / | / | /
Oc1oc(-c2ccccc2)nc1C=Nc1cccc2ccccc12 | . | -8.69 | . | . | .
COc1ccc(-c2[nH]ncc2-c2cnn(-c3ccccc3)c2)c(O)c1 | . | -7.7 | . | . | .
CCN(CC(=O)Nc1c(F)cccc1F)C(=O)c1cccc(S(=O)(=O)NCc2ccccc2)c1 | . | . | / | / | /

Screening data from PubChem BioAssay.
